# FECH inh: human FECH heme synthesis enzyme inhibition; P22830; purified FECH, Ni-mesoporphyrin absorbance 550 nm; calls only at 10 µM (by protocol); 20,000 tested, 3.3% active; AID 1671448;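 active = enzyme reaction rate more than 3 SD below the solvent-only control wells on the same plate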;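 also: lower slope than DMSO wells means FECH inhibition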
# Target sequence (P22830 whole entry, looked up): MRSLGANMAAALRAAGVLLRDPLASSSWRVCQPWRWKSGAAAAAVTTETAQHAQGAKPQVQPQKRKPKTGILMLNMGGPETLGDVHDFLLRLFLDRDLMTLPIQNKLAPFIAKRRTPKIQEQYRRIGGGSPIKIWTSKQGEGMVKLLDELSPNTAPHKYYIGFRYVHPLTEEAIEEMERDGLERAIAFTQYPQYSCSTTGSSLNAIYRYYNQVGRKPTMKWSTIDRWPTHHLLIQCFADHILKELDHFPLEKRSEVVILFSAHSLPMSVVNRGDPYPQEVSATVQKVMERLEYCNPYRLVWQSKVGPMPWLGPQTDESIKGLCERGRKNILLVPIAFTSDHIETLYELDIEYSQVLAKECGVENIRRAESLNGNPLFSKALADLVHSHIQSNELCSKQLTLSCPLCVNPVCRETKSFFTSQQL
# Calls only; - = inactive; + = active, no number. This is one part of a sample in which hits are shown more often than they occur.
SMILES,FECH inh
CCN1C(SCC(=O)Nc2ccc(F)c(Cl)c2)=NS(=O)(=O)c2ccccc21,+
CCNC(=O)c1cccc(-n2ccc(-c3cccnc3)n2)c1,-
CC(C)CCNC(=O)C1CCN(c2ccc(-c3ccccc3)nn2)CC1,-
CSc1nc(-c2ccccc2)c(C#N)c(N(CCO)CCO)n1,-
Cn1ccc2c(-c3ncccc3C(=O)N3CCCCC3)ccnc21,-
Clc1nc(-c2ccccc2CN2CCOCC2)ns1,-
CN1CCCC(c2n[nH]c(=O)n2CCc2ccccc2)C1 (centres undefined),-
O=c1[nH]nc(C2CC2)n1Cc1ccc(Cl)cc1Cl,+
CCOc1ccc(NC(=O)CN2CCCN(Cc3ccc(C)cc3)S2(=O)=O)cc1,+
O=C(CCCc1nc2cccnc2n1Cc1ccc(F)cc1)Nc1ccc(Br)cc1F,-
O=C(CN1CCCN(Cc2ccc(Cl)cc2)S1(=O)=O)Nc1ccc(F)c(Cl)c1,-
Cc1ccc(C(=O)Nc2nc3n(n2)C(c2ccc(Cl)cc2)C=C(c2ccc(C)cc2)N3)cc1 (centres undefined),+
Cc1ccc(CNC(=O)CN2CCN(Cc3ccc(F)cc3Cl)S2(=O)=O)cc1,-
CCC(C(=O)Nc1ccc(Nc2nc(C)cc(Nc3ccc(C)cc3)n2)cc1)c1ccccc1 (centres undefined),-
Cc1cccc(NC(=O)CSCc2nc(-c3ccc(F)cc3)no2)c1C,-
CCCc1nc2nc[nH]n2c(=O)c1NC(=O)Nc1ccc(Br)c(C)c1,+
Cn1c(=O)c2c(-c3cccc(Cl)c3)c(NCc3ccccc3)oc2n(C)c1=O,-
Fc1cccc(-c2nccn2Cc2noc(Cc3ccccc3)n2)c1,-
CCc1nc(OCC(=O)NCc2ccccc2)c2c(C)c(C)oc2n1,-
O=C(CSCc1nc(-c2ccc(Cl)cc2)no1)N1CCNC1=O,-
CCS(=O)(=O)N1CCN(c2cc(-c3cccc(OC)c3)ncn2)CC1,-
CC(c1ccc(-c2nnnn2-c2ccccc2)cc1)N1CCOCC1 (centres undefined),-
COc1ccc(Cn2c(CNS(=O)(=O)c3ccc(Cl)cc3)nc3cccnc32)cc1,-
Clc1ccccc1CNc1ncnc2oc3c(c12)CCCC3,+
CC(CNC(=O)c1cccs1)N(C)c1ccccc1 (centres undefined),-
SMILES,FECH inh
COc1ccccc1CNC(=O)c1[nH]cnc1C(=O)NCC1CCCCC1,+
Cc1ccn2c3c(nc2c1)CNC(=O)CC3c1cccc2nonc12 (centres undefined),-
Cc1ccc2c(c1)c(C(=O)NC1CC(=O)N(Cc3ccc(F)cc3)C1)nn2C (centres undefined),-
CCc1cccc(NC(=O)CN2CCN(Cc3ccccc3F)S2(=O)=O)c1,-
CCC(=O)Nc1nc2n(n1)C(c1c(F)cccc1Cl)C=C(c1ccc(Cl)cc1)N2 (centres undefined),-
COc1ccccc1CNC(=O)c1nc[nH]c1C(=O)NCc1ccccc1,+
COc1cccc(C(=O)Nc2cc(C)nn2-c2ncnc3c2cnn3-c2cccc(C)c2C)c1,-
O=C(CN1CCCN(Cc2ccccc2Cl)S1(=O)=O)Nc1ccccc1,-
CCCn1cnc2nc(CSc3ccccc3NC(=O)c3ccc(Cl)cc3)cc(=O)n21,+
CCc1cc(Sc2ccc(NC(=O)Nc3ccc(Cl)cc3)cc2)n2ncnc2n1,+
CCc1ccc(S(=O)(=O)N2CCN(c3cc(-c4cccc(C)c4)ncn3)CC2)cc1,-
CC(C)(O)C#Cc1cccc(C(=O)N2CCc3nc[nH]c3C2)c1,-
COc1cccc(-c2cn[nH]c2C2CCN(C3CCOCC3)CC2)c1,-
CCn1nc(C)c(NC(=O)CN2CCc3[nH]nc(C4CCC4)c3C2)c1C,-
Cc1nc2nc(C)c(NC(=O)Nc3ccccc3Cl)c(=O)n2[nH]1,-
COc1cccc(NCc2cc(=O)n3[nH]c(NCc4ccccc4)nc3n2)c1,-
Cc1ccc(-c2cc(Nc3ccc(O)cc3)nc(C)n2)cc1,-
CNCC(=O)NCC1CCN(c2ccccc2C)C1 (centres undefined),-
CCn1c(C2CCN(C(=O)c3cc(C(C)C)[nH]n3)CC2)n[nH]c1=O,-
O=C(Cn1ccc(-c2ccco2)n1)Nc1ccn(Cc2ccccc2)n1,-
Cc1cccc(OCCN2CCCCC2CO)c1C (centres undefined),+
Cc1ccc(C)c(S(=O)(=O)N2CCN(c3nc(C)cc(N4CCCCC4)n3)CC2)c1,-
CC1CCCN(c2nc(Nc3ccccc3)c3cnn(-c4ccccc4)c3n2)C1 (centres undefined),-
Cc1ccc2cc(-c3noc(CCC(=O)NCc4ccccc4)n3)c(=O)[nH]c2c1,-
Cc1cccc(C(=O)Nc2nc3n(n2)C(c2ccccc2Cl)C=C(c2ccc(Cl)cc2)N3)c1 (centres undefined),-
SMILES,FECH inh
O=C(CN1CCN(Cc2ccc(F)cc2Cl)S1(=O)=O)Nc1ccc2c(c1)OCO2,-
CC(C)n1cnc2nc(CSc3ccccc3NC(=O)COc3ccc(F)cc3)cc(=O)n21,-
COc1ccccc1Cn1c(CNS(=O)(=O)c2ccc(C(C)(C)C)cc2)nc2cccnc21,+
CCOC(=O)Cn1c(=O)n(-c2ccc(F)cc2)c2nc(-c3cc(C)ccc3C)nc(C(N)=O)c21,-
CCCc1ccc(S(=O)(=O)N2CCN(Cc3nc4cccnc4n3-c3cc(C)cc(C)c3)CC2)cc1,-
Cc1cc(-c2cccc(OC(F)(F)F)c2)nc(N)n1,-
COc1ccccc1CNC(=O)c1[nH]cnc1C(=O)NCCN(C)C,-
CCc1cccc(C)c1NS(=O)(=O)c1cc(N2C(=O)CCS2(=O)=O)ccc1C,+
CCn1ccc(-c2n[nH]c(=O)n2C2CCCC2)n1,-
CC(CNC1CCNCC1)N(C)c1ccccc1 (centres undefined),-
O=C(CN1CCCN(C(=O)C2CCCO2)CC1)NCCc1ccc(F)cc1 (centres undefined),-
CC(NC(=O)c1snnc1C(C)C)C1=CCCCC1 (centres undefined),-
Cc1cc(N2CCCC2)nc(N2CCN(S(=O)(=O)c3ccc(-c4ccccc4)cc3)CC2)n1,-
CC(=O)Nc1nc2n(n1)C(c1c(F)cccc1Cl)C=C(c1ccc(C)cc1)N2 (centres undefined),-
Cc1cccc(C(=O)Nc2nc3n(n2)C(c2ccc(Cl)cc2)C=C(c2ccccc2)N3)c1 (centres undefined),+
CCN(CC)S(=O)(=O)c1ccc2c(c1)CC(C(=O)N1CCC(C(N)=O)CC1)N2C(C)=O (centres undefined),-
CCC(C(=O)Nc1ccc(Nc2nc(C)cc(Nc3ccccc3)n2)cc1)c1ccccc1 (centres undefined),-
COc1ccccc1NC(=O)Nc1nc(CC(=O)NCc2ccc(Cl)cc2)cs1,-
O=C(CN1CCN(Cc2ccc(F)cc2)S1(=O)=O)NCc1ccccc1,-
COc1ccc(F)c(C(=O)N(C/C=C/c2ccccc2)CCO)c1F,-
O=C(Nc1nc2n(n1)C(c1ccccc1)C=C(c1ccc(Cl)cc1)N2)c1ccc(Cl)cc1 (centres undefined),-
C=CCN(C(=O)CCn1c(C)cc(C)nc1=O)C1CCCC1,-
COCCn1c(CNS(=O)(=O)c2ccc(C(C)C)cc2)nc2cccnc21,-
CC(=O)Nc1nc2n(n1)C(c1c(F)cccc1Cl)C=C(c1ccccc1)N2 (centres undefined),+
Cc1ccc(C(=O)Nc2nc3n(n2)C(c2ccccc2)C=C(c2ccccc2)N3)cc1 (centres undefined),-
O=C(NCCN1CCCc2ccccc21)C1CCCN1c1nnc(N2CCCC2=O)s1 (centres undefined),-
CCc1cc(Sc2ccccc2NC(=O)c2cccc(C)c2)n2nc(C)nc2n1,-
CN1C[C@H](Nc2nccc(CCC(F)(F)F)n2)C[C@H]1CO,-
Cc1cccc(C)c1NC(=O)CN1CCN(Cc2ccc(F)cc2Cl)S1(=O)=O,-
